Reference: PubChem BioAssay AID1508625 (Wald Lab, School of Medicine, Case Western Reserve …, 2021)

Test: small molecules boosting NK-mediated OVCAR3 lysis – imaging, primary NK cells, calcein-AM imaging, primary screen (AID 1508625);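 note: compound given to NK cells 16 h before adding targets at 1.5 to 1 ratio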;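 for z-score: more negative robust z means stronger NK killing of tumor cells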
Details: OVCAR3 lysis by primary NK cells, at 5 µM; z-score: measured here: robust Z-score, single-point normalisation

Compound	z-score	corrected activity, negative = more killing [%]
COc1ccc(C2(CN)CCCC2)cc1OC	-0.675	-1.26
CCCCCn1c(=O)c(C(=O)Nc2cccc(OC)c2)c(O)c2ccccc21	-0.108	-0.341
O=S1(=O)CC2(N3CCOCC3)CCCCC21 (configuration not stated)	-1.76	-5.53
CCCC12CN3CCN(CC(C3)C1O)C2 (configuration not stated)	0.0449	0.145
O=[N+]([O-])c1ccc(NCCc2ccccc2)c2ncccc12	0.498	1.61
CCOC(=O)CN1C(=O)NC2(CCN(C)CC2)C1=O	-1.02	-3.8
COc1cccc(CCNCc2ccc(C)cc2C)c1	-1.29	-4.05
COc1ccccc1CC(C)NC1CCCc2c1[nH]c1ccc([N+](=O)[O-])cc21 (configuration not stated)	1.24	2.84
Cc1ccc(OCC(=O)N2CCN(C3CCCCC3)CC2)cc1	-1.62	-3.64
O=[N+]([O-])c1ccccc1CNCCc1cccc(F)c1	-1.06	-3.35
Cc1cnc2cccc[n+]2c1C	0.254	0.645
CC12CN3CN(C1)CC(C)(C3)C2=NN	-2.42	-6.15
CCOP(=S)(OCC)SCC(=O)c1c(O)cc(C)oc1=O	-1.01	-2.68
FC(F)(F)c1ccc(CNCCc2ccc3c(c2)OCO3)cc1	-1.07	-3.37
CC(Cc1ccccc1F)NC1CCCc2c1[nH]c1ccc([N+](=O)[O-])cc21 (configuration not stated)	-0.594	-1.36
CCC(C)N1CCN(Cc2cccc(Cl)c2)CC1 (configuration not stated)	-0.137	-0.307
C=CCON=C(CCC)C1C(=O)CC(C)(C)C(C(=O)OC)C1=O (configuration not stated)	-1.77	-4.48
CCOc1cccc(C(O)CNC)c1 (configuration not stated)	0.0176	0.0567
O=c1cccc2n1C[C@H]1C[C@@H]2CN(Cc2ccccc2F)C1	-1.43	-2.76
O=c1c2ccccc2nc(-c2ccco2)n1-c1ccc(Cl)cc1	-0.329	-0.835
CCN(CC)CCCn1c(=S)[nH]c2cc(Cl)ccc2c1=O	-1.2	-4.51
